Measured values as given in PubChem BioAssay AID1347076 (National Center for Advancing Translational Sciences (NCATS), 2019).
Hit rate of the full screen: of about 400,000 compounds, about 13,000 (3.2%) were called active. Not shown: some 18% with an inconclusive outcome. The call rests on the fitted dose curve; in most records, active means well fitted cell-killing curve with a large enough effect; inconclusive means small, poorly fitted or top-dose-only effect, or effect the other way; inactive means flat fitted curve, though single readings scatter. What follows is part of a selection rich in actives, with near analogues and random picks from the rest. Entries that show only a call come without a potency.

Experiment: qHTS assay for MDR1-selective chemotherapeutics: Primary screen using the drug-selected MDR subline cells KB-V1; further: nearly all actives have a fitted effect of over 60% in size
Conditions: KB-V1 MDR cells viability, CellTiter-Glo, 72 h; series mostly up to 46.1 µM
Outline: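 Cytotoxicity via CellTiter-Glo luminescence after 72 h compound exposure at 37 degrees C. Cells: drug-selected KB-V1 line, DMEM phenol-red free plus 10% FBS. Compounds tested at multiple concentrations; normalized data fitted to concentration-effect curves.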
Potency means the concentration at half of the fitted maximal effect.

SMILES | Potency
O=C(COc1ccccc1F)Nc1nc(-c2ccccn2)cs1 | 4.61 µM (active)
CSc1ncc(Sc2ccccc2)c(C(=O)O)n1 | inactive
COc1ccc2c(C)c(CCC(=O)NCc3ccc(OC)c(OC)c3)c(=O)oc2c1 | inactive
CCOC(=O)C1CCN(C(=O)c2ccc3c(=O)n4nc(Nc5ccccc5CC)sc4nc3c2)CC1 | inactive
COc1ccccc1CNC(=O)CCCCn1c(=O)c2ccccc2n(CC(=O)Nc2cc(Cl)ccc2C)c1=O | inactive
O=C1NC(Cc2ccccc2)c2nc3ccc(Br)cc3c(=O)n2-c2cc3ccccc3cc21 (stereo not given) | inactive
CCCC(=O)Nc1cc(OCC)c(NC(=O)NC2CCCCC2)cc1OCC | inactive
COc1cccc(-c2cnc(C(O)c3ccccc3OC)[nH]2)c1 (stereo not given) | inactive
CCCCNS(=O)(=O)CCNCc1ccccc1OC | inactive
COc1cc2c(cc1OC)C(Cc1cc(OC)c(OC)cc1[N+](=O)[O-])=NCC2 | 9.2 µM (active)
COc1ccc(C2=NN(C(C)=O)C(c3ccccc3)C2)cc1 (stereo not given) | inactive
Cc1nn(-c2ccccc2)c(Cl)c1/C=C/C(=O)c1ccc(O)cc1 | 20.6 µM (active)
CC(=O)Nc1cccc(C(=O)OCC(=O)Nc2nnc(-c3ccccc3)o2)c1 | inactive
Cc1cccc(N2CCN(c3c(CN4CCCC4)c(=O)oc4ccccc34)CC2)c1C | inactive
CC(NC(=O)c1ccccc1SCC(=O)N1CCCC1)c1ccccc1 (stereo not given) | inactive
CCC(=O)N1CCc2cc(Br)cc(S(=O)(=O)CCC(=O)NCc3ccccc3OC)c21 | inactive
O=c1c2ccccc2nc(N/N=C/c2ccccc2)n1O | inactive
O=C1c2ccccc2-c2ccccc2NC1O (stereo not given) | inactive
Cc1ccc(NS(=O)(=O)c2ccc(N/N=C/c3ccccc3OCC(=O)O)c([N+](=O)[O-])c2)c(C)c1 | inactive
CSc1n[nH]c(-c2ccco2)n1 | inactive
COc1ccc(CCCNC(=O)C2Cc3c(-c4cccc(C(N)=O)c4)ccnc3O2)cc1 (stereo not given) | inactive
Cc1ccc(Nc2c3c(nc4ccccc24)CCC3)cc1 | 5.8 µM (active)
COc1ccc(CCN(C(=O)COc2ccccc2)c2nc(-c3ccccc3)cs2)cc1OC | 5.8 µM (active)
CCc1cccc(CC)c1N1C(=O)CC(Sc2ccccc2N)C1=O (stereo not given) | 6.51 µM (active)
COc1ccc(C2NC(=O)c3ccccc3N2)cc1 (stereo not given) | inactive

SMILES | Potency
O=S(=O)(NCc1ccc(Cl)cc1Cl)c1cccs1 | inactive
O=C(NCc1ccccn1)C1CCN(S(=O)(=O)c2ccc(Br)cc2)CC1 | inactive
COc1c(Cl)cc(Cl)cc1C(=O)Nc1cccc2cccnc12 | inactive
O=C(Cc1ccc(Cl)cc1)Nc1ccc2nn(-c3ccc(Cl)cc3)nc2c1 | inactive
CCN(CC(=O)Nc1ccc(OC)cc1)C(=O)c1ccc(Cl)c(S(=O)(=O)N2CCCC2)c1 | inactive
Oc1ccccc1-c1nc2ccc(Cl)cn2c1Nc1ccc2c(c1)OCCO2 | inactive
O=c1ccc(S(=O)(=O)N2CCCC2)cn1Cc1nc(-c2ccccc2)no1 | inactive
CCOP(=O)(OCC)C(Nc1cccc(C)c1)c1ccc(F)cc1 (stereo not given) | 16.4 µM (active)
COc1ccc(C(=O)NNS(=O)(=O)c2ccc(C)cc2)cc1 | inactive
Cc1ccc(OCC(=O)Nc2ccccc2Sc2ccc(Cl)cc2)c([N+](=O)[O-])n1 | 9.2 µM (active)
N=c1c2c3c(sc2ncn1N)CCCCC3 | inactive
Cc1cc(C(=O)OCC(=O)N2C(C)CCCC2C)c2ccccc2n1 (stereo not given) | inactive
COc1cccc(CNC(=O)c2nnn(CC(=O)Nc3cc(Cl)ccc3C)c2N)c1 | inactive
O=C(Nc1ccccc1C(F)(F)F)c1nc(S(=O)(=O)Cc2ccccc2F)ncc1Cl | inactive
CC1(C(=O)NCc2ccc3c(c2)OCO3)CCN1CCc1ccccc1 (stereo not given) | inactive
CCOC(=O)C1CCCN(C(=O)c2ccc(C)c(F)c2)CC1 (stereo not given) | inactive
COc1ccc(OC)c(C(O)c2ncc(-c3cccc(C(F)(F)F)c3)[nH]2)c1 (stereo not given) | inactive
CCOC(=O)C1=CC[C@@H](c2ccccc2)N(S(=O)(=O)c2ccc(C)cc2)[C@H]1c1cccc(OC)c1 | inactive
O=C(NNS(=O)(=O)c1ccc(F)cc1)c1ccc([N+](=O)[O-])cc1Cl | inactive
CCCCCc1c(-c2cccc(Br)c2)ncn1CCc1ccccc1OC | 11.6 µM (active)
Cc1cccc(Nc2ccccc2C(=O)NCc2ccco2)c1C | 18.4 µM (active)
COc1ccccc1-n1c(SCC(=O)Nc2ccc(Cl)cc2)nc(O)c(Cc2ccccc2)c1=O | inactive
CC(C)(C)c1ccc(C(=O)NNC(=O)Cc2ccccc2)cc1 | inactive
CCn1nccc1C(=O)Nc1ccc(Cl)c(Cl)c1 | inactive
CC(C)Oc1ccc(CCc2nnc(SCC(=O)O)n2-c2ccccc2)cc1 | inactive

SMILES | Potency
CCC(=O)Nc1c(S(=O)(=O)c2ccccc2)c2nc3ccccc3nc2n1Cc1ccccc1 | 4.11 µM (active)
COCCNC(=O)c1ccc(Cn2c(SCC(=O)NCC3CCCO3)nc3ccc(Br)cc3c2=O)cc1 (stereo not given) | inactive
CC(C)(C)c1ccc(S(=O)(=O)NC(=O)C2(C)CCN2C(=O)CC2CC2)cc1 (stereo not given) | inactive
CCCn1nc(C(=O)OCc2nc(N)nc(Nc3ccccc3C)n2)c2ccccc2c1=O | 20.6 µM (active)
CC(C)Cn1c(=O)c2ccccc2n2c(-c3cccc(Cl)c3)nnc12 | inactive
COc1ccc(-c2csc(C(O)c3cccc(Cl)c3)n2)cn1 (stereo not given) | inactive
C=CCn1c(SCc2c(C)noc2C)nc2sc3c(c2c1=O)CCC(C)C3 (stereo not given) | 4.61 µM (active)
CN1CCN(CCCCOc2cccc3ccccc23)CC1 | inactive
COc1ccc(C(=O)N2CCCCC2c2cc(C(=O)Nc3ccccc3)no2)cc1 (stereo not given) | inactive
C[C@H]1CN([C@@H](C)CO)C(=O)CCCn2cc(nn2)CO[C@@H]1CN(C)S(=O)(=O)c1ccc(-c2ccccc2)cc1 | inactive
Cc1[nH]c2ccc(C(=O)N3CCN(C)CC3)cc2c1C | inactive
Cc1ccc(O)c(CNc2nc3ccccc3n2C)c1 | 16.4 µM (active)
COc1ccc(S(=O)(=O)N2CCC(C(=O)N3CCCC3)CC2)cc1C | inactive
Cc1ccc(C(=O)NC2CCN(C(=O)N3CCOCC3)CC2)cc1 | inactive
COc1ccc(Sc2ccc(NC(=O)c3cccc(Cl)c3)cc2C#N)cc1 | inactive
CCn1c(NCCc2ccc(OC)c(OC)c2)nc2c1c(=O)n(C)c(=O)n2C | 4.61 µM (active)
O=C(Nc1cccc2ccccc12)NC1CC1 | inactive
CCC(C(=O)OCC(=O)Nc1ccccc1-c1ccccc1)c1ccccc1 (stereo not given) | inactive
OC(c1ccc(Cl)c(F)c1)c1ncc(-c2ccccc2Cl)[nH]1 (stereo not given) | inactive
O=S(=O)(Nc1ccc2nc(N3CCOCC3)sc2c1)c1ccccc1 | inactive
COc1cc(CCN=Cc2ccccc2O)c([N+](=O)[O-])cc1OC | inactive
CN1CCN(CC(=O)Nc2cccc([N+](=O)[O-])c2)CC1 | inactive
COc1ccc(/C=C(/CC(=O)Nc2ccc(C)cc2)c2nc3ccccc3s2)cc1 | inactive
COc1cc(OC)cc(C(=O)Nc2cc3nn(-c4ccccc4)nc3cc2Cl)c1 | inactive
COc1ccc2[nH]c(=S)cc(C)c2c1 | 14.6 µM (active)

SMILES | Potency
c1ccc2c(CSCc3nc4ccccc4[nH]3)cccc2c1 | 20.6 µM (active)
C=CCn1c(=O)c(C(=O)NCc2ccc3c(c2)OCO3)c(O)c2ccccc21 | inactive
COc1ccc(-n2nnnc2-c2nc3ccccc3s2)cc1 | inactive
Cc1nc(Cl)cc(N/N=C/c2ccccc2)n1 | inactive
O=C(C1CC1)N1CCN=C1SCc1ccc(Cl)cc1 | inactive
CC1CC(C)CN(C(=O)CSc2nnc(CSc3ncccn3)n2C)C1 (stereo not given) | inactive
O=C(NC1CCCC1)C(c1ccc(Cl)cc1)N(C(=O)c1csnn1)C1CC1 (stereo not given) | inactive
CCOc1ccccc1NC(=O)Cn1nnc(C(=O)Nc2ccc(C)c(C)c2)c1N | inactive
CCS(=O)(=O)Nc1cc(C(=O)OC)ccc1C(=O)OC | inactive
CC1(Cc2ccccc2C#N)C(=O)Nc2ccc(-c3ccc4[nH]ccc4c3)cc21 (stereo not given) | 6.51 µM (active)
O=C(Nc1cccc(-c2nc3ccccc3o2)c1)c1cccc(Br)c1 | inactive
COc1ccccc1-c1cc2nc(NCc3cccc(Cl)c3)ccn2n1 | inactive
Cc1cc(C)c(S(=O)(=O)NCC(c2ccc3c(c2)OCO3)N2CCOCC2)c(C)c1 (stereo not given) | 10.3 µM (active)
COc1ccc(C(=O)COC(=O)c2c(C)noc2C)cc1Cl | inactive
COC(=O)C[C@H]1C[C@@H]2c3cc(NC(=O)Nc4ccccc4)ccc3O[C@@H]2[C@@H](CO)O1 | inactive
Cc1c(CN2CC[C@@H](N3CCN(c4ccccn4)CC3)[C@H](O)C2)[nH]c2ccc(F)cc12 | inactive
Cc1ccc(S(=O)(=O)NCc2nc3ccccc3c(=O)n2N)cc1 | inactive
COc1ccc(NC(=O)C2(C)Cc3c(-c4ccc(C(N)=O)cc4)ccnc3O2)cc1 (stereo not given) | inactive
COc1ccc(S(=O)(=O)NC(=O)C2(C)CCN2C(=O)COc2ccc(Cl)cc2)cc1 (stereo not given) | inactive
Cc1cc([N+](=O)[O-])ccc1NS(=O)(=O)c1ccccc1 | inactive
C/C=C/C(=O)Nc1ccc(N2CCN(c3ccc(C(F)(F)F)cn3)CC2)nc1 | inactive
CCOc1ccccc1CNC(=O)c1cnc2c(-c3ccc(OCC)c(OCC)c3)c(C)nn2c1C | inactive
COC(C(=O)Nc1ccc(C(C)=O)cc1)c1ccccc1 (stereo not given) | inactive
CC(C)n1ncc2c(C(=O)Nc3ccc(CC#N)cc3)cc(C3CC3)nc21 | inactive
CC(C)c1ccc(NC(=O)c2ccc(Cn3nc(N4CCN(c5ccccc5)CC4)ccc3=O)o2)cc1 | inactive
